USP17 block = blocks human USP17 ubiquitin-rhodamine cleavage; inhibition, % at 50 µM; actives 6.5% (n = 47,000); purified USP17, Ub-rhodamine cleavage fluorescence, 3 h; AID 1645855
USP10 inh = blocks human USP10 ubiquitin-rhodamine cleavage | purified USP10, Ub-rhodamine fluorescence, 60 min | inhibition, % at 20 µM | actives 1.1% (n = 47,000) | AID 1645856
USP8 inh = human USP8 deubiquitinase inhibition; P40818; purified USP8, Ub-rhodamine cleavage fluorescence, 30 min; inhibition, % at 20 µM; actives 4.2% (n = 47,000); AID 1645853
Target sequence (P40818 whole entry, looked up): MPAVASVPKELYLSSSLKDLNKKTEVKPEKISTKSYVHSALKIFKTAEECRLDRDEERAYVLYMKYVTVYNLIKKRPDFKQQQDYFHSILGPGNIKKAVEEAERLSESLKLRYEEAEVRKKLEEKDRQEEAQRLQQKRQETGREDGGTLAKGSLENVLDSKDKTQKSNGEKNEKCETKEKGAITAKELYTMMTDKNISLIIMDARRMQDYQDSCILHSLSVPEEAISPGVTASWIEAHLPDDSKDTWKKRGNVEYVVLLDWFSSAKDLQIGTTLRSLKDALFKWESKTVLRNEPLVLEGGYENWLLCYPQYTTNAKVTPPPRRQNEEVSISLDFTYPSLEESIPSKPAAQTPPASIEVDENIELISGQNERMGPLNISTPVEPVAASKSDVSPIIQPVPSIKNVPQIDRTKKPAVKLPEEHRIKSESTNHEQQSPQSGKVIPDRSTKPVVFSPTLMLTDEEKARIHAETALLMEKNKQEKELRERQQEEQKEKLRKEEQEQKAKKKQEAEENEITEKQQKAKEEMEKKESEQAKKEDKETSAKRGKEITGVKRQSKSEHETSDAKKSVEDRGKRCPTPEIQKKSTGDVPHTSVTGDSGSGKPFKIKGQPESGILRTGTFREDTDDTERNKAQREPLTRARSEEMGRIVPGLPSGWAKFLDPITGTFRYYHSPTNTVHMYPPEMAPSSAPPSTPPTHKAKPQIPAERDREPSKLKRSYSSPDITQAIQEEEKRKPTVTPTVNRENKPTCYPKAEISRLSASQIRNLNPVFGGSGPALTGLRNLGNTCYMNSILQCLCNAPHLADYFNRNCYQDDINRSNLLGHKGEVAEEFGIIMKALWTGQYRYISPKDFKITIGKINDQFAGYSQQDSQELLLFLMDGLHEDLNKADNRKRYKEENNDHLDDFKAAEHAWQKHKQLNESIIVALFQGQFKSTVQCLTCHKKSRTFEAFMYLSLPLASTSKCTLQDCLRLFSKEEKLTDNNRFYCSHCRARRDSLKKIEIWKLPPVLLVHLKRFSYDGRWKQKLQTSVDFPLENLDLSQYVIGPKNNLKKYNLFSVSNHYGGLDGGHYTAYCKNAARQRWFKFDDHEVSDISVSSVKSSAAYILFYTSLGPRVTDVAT
USP30 inh = inhibitors of human USP30 deubiquitinase | Q70CQ3 | purified USP30, Ub-rhodamine cleavage fluorescence | inhibition, % at 25 µM | actives 5.3% (n = 47,000) | AID 1645860
USP28 inh = inhibitors of human USP28 deubiquitinase. inhibition, % at 25 µM. Q96RU2. purified USP28, Ub-rhodamine cleavage fluorescence, 30 min. AID 1645857. actives 3% (n = 47,000)
* marks the source's active call; other numbers are inactive results; i = inactive; . = not tested or not shown. The list is not random: actives were taken first. Their share in the collection is about 14%. Rule as the data show it: active = inhibition above about 30%; inactive = the rest.

SMILES	USP17 block	USP10 inh	USP8 inh	USP30 inh	USP28 inh
COc1cc(C)ccc1OCC(=O)Nc1ccc(Oc2ccccc2)cc1	9	12	10	28	18
Cc1cc(C)cc(-c2nc(SCC(=O)N3CCCC3)c3c(=O)n(C)c(=O)n(C)c3n2)c1	.	3	14	36*	14
Cc1cc(C)cc(-n2c(-c3ccccc3)cn3c4c(=O)n(C)c(=O)n(C)c4nc23)c1	0	2	2	7	-5
Nc1nc(N2CCCCC2)ncc1C(=O)NCc1ccccc1F	-5	0	-17	0	14
Cc1nn(C)cc1NC(=O)Nc1ccc(F)cc1	11	0	7	30*	14
Cc1ccc(-n2ncc3c(=O)[nH]c(SCC(=O)NCc4ccco4)nc32)cc1C	-1	13	39*	-65	-11
CC(C)CCCCCCCCCCC(=O)N(C)[C@H](CO)C(=O)N[C@H](C)C(=O)NCC(=O)N(C)C1C(=O)N[C@@H](C)C(=O)NC(C(=O)O)Cc2ccc(O)c(c2)-c2cc1ccc2O (some centres not stated)	7	60*	1	33*	56*
CCCNC(=O)c1ccc2c(c1)N(CCC)C(=O)C1CCC(=O)N21 (configuration not stated)	6	-1	-5	-5	2
COc1ccc(-c2cc3nc([C@H](C)NC(=O)Cc4ccccc4C)nn3cn2)cc1	61*	36*	94*	27	20
COc1cc(NC(=O)c2ccc3c(c2)OCO3)ccc1-c1cc2ccccc2oc1=O	47*	29	69*	-19	43*
COc1ccc(CCNC(=O)CCc2nc3cccnc3n2Cc2ccccc2)cc1OC	3	0	-7	-3	-3
CNC1CCc2cc(OC)c(OC)c(OC)c2-c2ccc(NCc3cccc(OC)c3OC)c(=O)cc21 (configuration not stated)	-13	-2	-15	-35	-13
Cc1ccc(CNC(=O)Cn2cc(S(=O)(=O)Cc3ccccc3)c3ccccc32)cc1	-38	2	38*	-114	-9
CCc1ccc(C2c3c(-c4cc(C)cc(C)c4O)n[nH]c3C(=O)N2Cc2cccnc2)cc1 (configuration not stated)	15	15	74*	3	-2
COc1cnc(CSc2ncccn2)cc1OCC(=O)Nc1c(C)cc(C)cc1C	-23	-2	-69	0	-9
Cc1ccc(-n2nc(C(=O)Nc3ccc(C)cn3)c3ncn(C)c(=O)c32)cc1	75*	31*	72*	26	27
COc1ccc(CNC(=O)c2ncoc2-c2cccc(C)c2)cc1OC	-11	-4	-25	-24	-15
CCCCCC1OC(=O)c2c(C)cccc2Oc2ccc(O)c(C=O)c2/C=C/C1O (configuration not stated)	81*	31*	14	73*	53*
Cn1c(N2CCCCCC2)nc2c1c(=O)n(Cc1ccc(Cl)cc1)c(=O)n2C	2	2	-11	39*	11
Cc1ccc2c(c1)n(S(=O)(=O)c1ccc(F)cc1)c(=O)n2S(=O)(=O)c1ccc(F)cc1	33*	5	26	35*	19
Cc1ccc(Nc2nc(Nc3ccc(F)cc3)nc3nccnc23)cc1C	-123	-4	-335	i	-228
N#Cc1ccc(CN2CCCCC23Cc2ccccc2CNC3=O)cc1 (configuration not stated)	-2	-7	0	-19	-3
C[C@H]1C(=O)c2c(O)cc(O)cc2O[C@@H]1c1ccc(O)cc1	17	5	3	20	7
COc1ccc(CCNC(=O)CCn2c(=O)c3ccccc3n(Cc3ccccc3C#N)c2=O)cc1OC	3	3	-18	15	2
CN=C(N)NCCC[C@H](N)C(=O)O	16	0	24	31*	11
SMILES	USP17 block	USP10 inh	USP8 inh	USP30 inh	USP28 inh
COCCCN1Cc2cc3cc(OC)ccc3nc2OCC1=O	15	-2	6	5	8
O=C(c1ccc(Br)o1)N(Cc1ccccc1Cl)c1ccccn1	18	5	-12	21	31*
O=C(Cn1c(=O)c2c(ncn2C2CCCC2)n(Cc2ccccc2)c1=O)NCc1ccccc1Cl	11	0	14	-57	0
Cc1cc(N2C(=O)CCS2(=O)=O)ccc1S(=O)(=O)NCCC1=CCCCC1	6	9	11	4	1
Cc1c(C(=O)Nc2ccc(Oc3ccccc3)cc2)nnn1-c1cccc(Cl)c1	16	9	13	25	50*
Cn1c(N)c(C(=O)CSc2nnc(Cn3cnc4ccccc43)n2-c2ccccc2Cl)c(=O)n(C)c1=O	9	-3	-3	39*	6
COc1ccc(CNC(=O)CCc2nc3c(C)nn(-c4ccccc4)c3n(C)c2=O)cc1	-3	1	-30	-8	-9
CNC(=O)C1CN(C(=O)c2ccc(OC)cc2)CC12CCCC2 (configuration not stated)	-1	0	0	0	-2
O=C(O)CCc1nc2cc(C(F)(F)F)ccc2n(Cc2ccccc2)c1=O	41*	0	9	0	12
COc1cc(Cl)ccc1Nc1ncc(C(=O)Nc2cc(OC)c(OC)c(OC)c2)c2ccccc12	94*	5	33*	-4	-1
Cc1ccc(NC2=NC(c3ccco3)n3c(nc(C)cc3=O)N2)c(C)c1 (configuration not stated)	40*	12	-8	62*	22
COc1ccc(-c2[nH]nc3c2C(c2cccc(OC)c2OC)CC(=O)O3)cc1 (configuration not stated)	-14	0	0	-5	-8
Cc1ccc([N+](=O)[O-])cc1S(=O)(=O)Nc1cc2sc(=O)oc2c2ccccc12	67*	37*	89*	-10	61*
CCCNC(=O)[C@H](Cc1ccccc1)NC(=O)N1CCn2c1nc1ccccc12	40*	2	-3	39*	5
CC(=O)Nc1ccc(C2C3=C(CC(C)(C)CC3=O)Nc3onc(C)c32)cc1 (configuration not stated)	7	-1	16	19	6
Cc1cccc(S(=O)(=O)N2CCC(OCc3nc(C)no3)CC2)c1	-9	0	2	-5	0
Cn1nccc1-c1cccc(-c2noc(-c3cccc(NC(=O)c4ccco4)c3)n2)c1	-16	-6	-22	.	.
Cc1nc(N2CCCCC2)ncc1-c1cc(=O)[nH]c(Nc2nc(C)c3ccccc3n2)n1	66*	2	1	60*	10
Cn1c(N2CCCC(C(=O)Nc3cccc(F)c3)C2)cc(=O)n(C)c1=O (configuration not stated)	-11	-2	-16	-16	-17
O=C(CSc1nnc(Cc2ccccc2)o1)N1CCc2ccccc21	42*	3	2	11	-3
COc1ccc(S(=O)(=O)N(Cc2ccco2)Cc2cc3ccccc3[nH]c2=O)cc1	11	25	-16	42*	28
NC(=O)c1ccc(-c2cccc(C3CCCN(C(=O)c4cnccn4)C3)n2)cc1 (configuration not stated)	7	4	1	10	0
CCc1ccccc1NC(=O)CCn1c(=O)c2cccn2c2ccccc21	-15	5	37*	-25	-26

From PubChem
